Source: PubChem BioAssay (NCI)
The panel holds about 83,000 compounds, 20% with a hit somewhere; the sample as a whole holds those more often.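 Assay: single dose, 48 h. Readout: percent growth (0 = no net growth; negative = cell death). Active: <10.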 Values without a mark were called inactive. The source made the active and inactive calls.

Key:
Test in all cases: NCI-60 one-dose screen, 48 h (100 = growth as untreated, 0 = no growth, -100 = all killed)
Settings in all cases: 10 µM unless noted
[1] = system: NCI-H23 lung
[2] = system: NCI-H226 lung
[3] = system: NCI-H322M lung
[4] = system: HOP-62 NSCLC
[5] = system: NCI-H460 lung
[6] = system: HOP-92 NSCLC
[7] = system: NCI-H522 lung
[8] = system: A549/ATCC NSCLC
[9] = system: 786-0 renal
[10] = system: COLO 205 colon
[11] = system: DU-145 prostate
[12] = system: K-562 leukemia
[13] = system: MALME-3M melanoma
[14] = system: MDA-MB-231 breast
[15] = system: RXF 393 renal
[16] = system: SF-268 CNS
[17] = system: SF-295 CNS
[18] = system: SF-539 CNS
[19] = system: UACC-257 melanoma
[20] = system: M14 melanoma

Cc1cc(N2CCN(C)CC2)nc(N(CCNc2ccnc3cc(Cl)ccc23)Cc2ccco2)n1
growth [1]: 57.5% | growth [2]: 92.9% | growth [3]: 51% | growth [4]: 26.8% | growth [5]: 24.3% | growth [6]: 49.2% | growth [7]: 53.7% | growth [8]: 41.4% | growth [9]: 32.6% | growth [10]: -5.82% (active) | growth [11]: 56.8% | growth [12]: 1.61% (active) | growth [13]: -57.7% (active) | growth [14]: 9.87% (active) | growth [15]: 40.4% | growth [16]: 52.8% | growth [17]: -15.3% (active) | growth [18]: -68.3% (active) | growth [19]: 5.22% (active) | growth [20]: -87.5% (active)

CCOC(=O)N1CCN(CCCCOc2ccc(C(C)(C)CC)cc2)CC1
growth [1]: 89.4% | growth [2]: 88.5% | growth [3]: 113% | growth [4]: 100% | growth [5]: 105% | growth [6]: 86.3% | growth [7]: 77.8% | growth [8]: 95.7% | growth [9]: 99.7% | growth [10]: 105% | growth [11]: 104% | growth [12]: 68.1% | growth [13]: 92.3% | growth [14]: 102% | growth [15]: 111% | growth [16]: 105% | growth [17]: 98.4% | growth [18]: 104% | growth [19]: 94% | growth [20]: 87.9%

Clc1ccc(Cn2cc(-c3nc4ccc(Br)nc4n3Cc3ccc(Cl)cc3)c3cccnc32)cc1
growth [1]: 65.9% | growth [2]: 77.7% | growth [3]: 81.1% | growth [4]: 82.7% | growth [5]: 97.4% | growth [6]: 65.4% | growth [7]: 70% | growth [8]: 95.9% | growth [9]: 90.5% | growth [10]: 94.5% | growth [11]: 105% | growth [12]: 78.9% | growth [13]: 92.4% | growth [14]: 53.1% | growth [15]: 83% | growth [16]: 89.2% | growth [17]: 83.9% | growth [18]: 86% | growth [20]: 89.8%

C=C(C)[C@@H]1CC[C@]2(C)[C@H](CC=C3[C@@H]4CC(C)(C)CC[C@]4(C(=O)OC)CC[C@]32C)[C@@]1(C)CC/C(N)=N/O
growth [1]: 8.68% (active) | growth [2]: 2.13% (active) | growth [3]: 85.6% | growth [4]: 79.3% | growth [5]: 74.9% | growth [6]: 45.9% | growth [7]: 33.5% | growth [8]: -28.8% (active) | growth [9]: 66.6% | growth [10]: 35.6% | growth [11]: 75.1% | growth [12]: 23.9% | growth [13]: 58.9% | growth [14]: 66.1% | growth [15]: -49.4% (active) | growth [16]: 67.9% | growth [17]: 33.6% | growth [18]: 65.3% | growth [19]: -32.1% (active) | growth [20]: 43.8%

Cn1cc(-c2csc(-c3cn(CCCN4CCCCC4)c4ccc(Br)cc34)n2)c2cccnc21
growth [1]: 43.3% | growth [2]: 75.9% | growth [3]: 49.7% | growth [4]: -56.5% (active) | growth [5]: -66.8% (active) | growth [6]: 31.5% | growth [7]: 11.7% | growth [8]: -49% (active) | growth [9]: -75.9% (active) | growth [10]: -79.5% (active) | growth [11]: -26.5% (active) | growth [12]: -63.6% (active) | growth [13]: -25.7% (active) | growth [14]: -50.7% (active) | growth [15]: 23.3% | growth [16]: 46.1% | growth [17]: 31.8% | growth [18]: -73% (active) | growth [19]: 68.1% | growth [20]: -88.1% (active)

CCCCn1c(-c2ccc(O)cc2)cn2c3c(=O)[nH]c(=O)n(C)c3nc12
growth [1]: 82.2% | growth [2]: 85% | growth [3]: 119% | growth [4]: 82% | growth [5]: 68.6% | growth [6]: 43.1% | growth [7]: 30.9% | growth [8]: 75% | growth [9]: 88.8% | growth [10]: 89.9% | growth [11]: 101% | growth [12]: 34.3% | growth [13]: 90.7% | growth [14]: 66.5% | growth [15]: 74.9% | growth [16]: 86.3% | growth [17]: 78.1% | growth [18]: 74.9% | growth [19]: 79.1% | growth [20]: 54.1%

COc1ccc2c(c1)C(Br)=C(CCO)C2c1ccccc1 (centres undefined)
growth [1]: 95% | growth [2]: 100% | growth [3]: 15.8% | growth [4]: 22.1% | growth [5]: 9.69% (active) | growth [6]: 35.5% | growth [7]: 96.8% | growth [8]: 25.1% | growth [9]: 85.4% | growth [10]: 48.2% | growth [11]: -10.3% (active) | growth [12]: 122% | growth [13]: 90.6% | growth [14]: 56.3% | growth [15]: 20% | growth [16]: 84.3% | growth [17]: 1.56% (active) | growth [18]: 63.7% | growth [19]: 77.6% | growth [20]: 89%

C[C@H]1[C@H]2C3=CC[C@@H]4[C@@]5(C)C/C(=C/c6ccco6)C(=O)C(C)(C)[C@@H]5CC[C@@]4(C)[C@]3(C)CC[C@@]2(C(=O)N2CCOCC2)CC[C@@H]1C
growth [1]: 44.2% | growth [2]: 83.8% | growth [3]: 95.3% | growth [4]: 105% | growth [5]: 94.9% | growth [6]: 78.4% | growth [7]: 38% | growth [8]: 70.4% | growth [9]: 95.5% | growth [10]: 94.1% | growth [11]: 88.1% | growth [12]: 27.4% | growth [13]: 83.3% | growth [14]: 90.5% | growth [15]: 62% | growth [16]: 85.8% | growth [17]: 81.4% | growth [18]: 82.7% | growth [19]: 88.4% | growth [20]: 76.9%

O=[N+]([O-])c1ccc(N/N=C(\C(=N/Nc2ccc([N+](=O)[O-])cc2[N+](=O)[O-])c2ccccc2)c2ccccc2)c([N+](=O)[O-])c1
growth [1]: 104% | growth [2]: 93.5% | growth [3]: 85.6% | growth [4]: 89.5% | growth [5]: 52.1% | growth [6]: 92.4% | growth [7]: 83.4% | growth [8]: 51.4% | growth [9]: 90.5% | growth [10]: 43.8% | growth [11]: 86.4% | growth [12]: 97.3% | growth [13]: 65.6% | growth [14]: 94.2% | growth [15]: 111% | growth [16]: 82.6% | growth [17]: 94.6% | growth [18]: 89.2% | growth [19]: 95.2% | growth [20]: 100%

O=C1/C(=C\c2ccc(Br)o2)SC(=S)N1CCc1ccc(O)cc1
growth [1]: 49.7% | growth [2]: 97.3% | growth [3]: 88.3% | growth [4]: 83.5% | growth [5]: 107% | growth [6]: 55.3% | growth [7]: 37.8% | growth [8]: 100% | growth [9]: 78.7% | growth [10]: 97.8% | growth [11]: 43% | growth [12]: 65.6% | growth [13]: 69% | growth [14]: 53.2% | growth [15]: 51.9% | growth [16]: 96% | growth [17]: 94.9% | growth [18]: 52.3% | growth [19]: 77.2% | growth [20]: 73.7%

Fc1ccc(Nc2nnc(-c3ccc(Cl)cc3)o2)cc1
growth [1]: 95% | growth [2]: 93.8% | growth [3]: 103% | growth [4]: 89.5% | growth [5]: 105% | growth [6]: 95.5% | growth [7]: 74% | growth [8]: 81.3% | growth [9]: 104% | growth [10]: 94.2% | growth [11]: 107% | growth [12]: 70.6% | growth [13]: 95.6% | growth [14]: 85.9% | growth [15]: 100% | growth [16]: 99.3% | growth [17]: 102% | growth [18]: 103% | growth [19]: 88.9% | growth [20]: 95.4%

CC1(C)[C@@H](O)CC[C@]2(C)[C@H]3CC[C@@H]4[C@H]5[C@H](C(=O)/C=C/c6ccc(C(F)(F)F)cc6)CC[C@]5(CO)CC[C@@]4(C)[C@]3(C)CC[C@@H]12
growth [1]: 56.9% | growth [2]: 30% | growth [3]: 80.7% | growth [4]: 97.4% | growth [5]: 65.4% | growth [6]: 66% | growth [7]: 60.6% | growth [8]: 47.8% | growth [9]: 64.9% | growth [10]: 73.8% | growth [11]: 70.1% | growth [12]: 32.9% | growth [13]: 8.37% (active) | growth [14]: 71.4% | growth [15]: 32.3% | growth [16]: 75.5% | growth [17]: 72.1% | growth [18]: 55.1% | growth [19]: 67.4% | growth [20]: 7.81% (active)

COc1cc(OC)c2c(c1)c1nc3cc(C)c(C)cc3nc1n2CCN(C)C
growth [1]: 91.3% | growth [2]: 90.5% | growth [3]: 87.1% | growth [4]: 79.4% | growth [5]: 84.8% | growth [6]: 81.7% | growth [7]: 79.2% | growth [8]: 80.4% | growth [9]: 83.9% | growth [10]: 74.9% | growth [11]: 90.2% | growth [12]: 78.3% | growth [13]: 80.9% | growth [14]: 79.5% | growth [15]: 96.2% | growth [16]: 93.7% | growth [17]: 90.2% | growth [18]: 86% | growth [19]: 94.9% | growth [20]: 84.2%

O=C(N/N=C/c1ccccc1SSc1ccccc1/C=N/NC(=O)c1ccccc1)c1ccccc1
growth [1]: 33.5% | growth [2]: 44.8% | growth [3]: 46.5% | growth [4]: 20.2% | growth [5]: 10% (active) | growth [6]: 59.6% | growth [7]: 54% | growth [8]: 49.6% | growth [9]: 23.6% | growth [10]: 6.05% (active) | growth [11]: 35.3% | growth [12]: 18.3% | growth [13]: 48.9% | growth [14]: 44.7% | growth [15]: 34.2% | growth [16]: 32% | growth [17]: 38.2% | growth [18]: 26.9% | growth [19]: 45.1% | growth [20]: 12.9%

CN1CCN(CC#CCn2c3c(c4ccccc42)C[C@]2(C)[C@H]4CC[C@@H]5[C@H]6[C@H]7OC(=O)[C@@]6(CCC7(C)C)CC[C@@]5(C)[C@]4(C)CC[C@H]2C3(C)C)CC1
growth [1]: 92.7% | growth [2]: 91.6% | growth [3]: 106% | growth [4]: 95.2% | growth [5]: 98.6% | growth [6]: 67.4% | growth [7]: 102% | growth [8]: 58.6% | growth [9]: 107% | growth [10]: 108% | growth [11]: 35.4% | growth [12]: 12.7% | growth [13]: 113% | growth [14]: 42.7% | growth [15]: 67.1% | growth [16]: 92.9% | growth [17]: 104% | growth [18]: 89.1% | growth [19]: 109% | growth [20]: 80.9%
